# Laboratory results: PubChem BioAssay (Tox21)
# “And” between values parts separate entries of the source, which are not always exact repeats. Identical values can stand only once. Records with an inconclusive call do not appear. Entries that show only a call come without a potency. More than one record can exist for a structure, and the calls need not agree. The source made the active and inactive calls. Unless noted, the call rests on the fitted dose curve; in most records, active means well fitted curve in the direction sought with a large enough effect in the repeat runs; inconclusive means weak or mixed curves; inactive means no such curve, though single readings can be large; an effect the other way counts as inactive or inconclusive.
# Assays:
# [1] = qHTS assay to identify small molecule antagonists of the glucocorticoid receptor (GR) signaling pathway - cell viability counter screen (AID 720693); settings: GR-bla HeLa viability, CellTiter-Glo luminescence, 18 h, with 5 nM dexamethasone present; series mostly up to 58.5 µM; further: nearly all actives have a fitted effect of over 55% in size; further: potency means the concentration at half of the fitted maximal effect
# [2] = qHTS assay for identifying genotoxic compounds that show differential cytotoxicity against isogenic chicken DT40 cell lines with known DNA damage response pathways - wild type cell line (AID 743012); settings: DT40 wild type chicken cells viability, CellTiter-Glo, 40 h; series mostly up to 68.4 µM; further: nearly all actives have a fitted effect of over 60% in size; further: potency means the concentration at half of the fitted maximal effect
# Method in brief: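 Endpoint: CellTiter-Glo luminescence, 30 min RT. Cells: wild type DT40, 300/well. Exposure: compounds in DMSO, 40 h, 37 C/5% CO2, after ~0.5 h pre-incubation.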
# [3] = qHTS assay for identifying genotoxic compounds that show differential cytotoxicity against isogenic chicken DT40 cell lines with known DNA damage response pathways - Rev3 mutant cell line (AID 743014); settings: chicken DT40 Rev3-/- viability, CellTiter-Glo, 40 h; series mostly up to 68.4 µM; further: nearly all actives have a fitted effect of over 55% in size; further: potency means the concentration at half of the fitted maximal effect
# [4] = qHTS assay for identifying genotoxic compounds that show differential cytotoxicity against isogenic chicken DT40 cell lines with known DNA damage response pathways - Rad54/Ku70 mutant cell line (AID 743015); settings: DT40 Rad54/Ku70 mutant viability, CellTiter-Glo, 40 h; series mostly up to 66.8 µM; further: nearly all actives have a fitted effect of over 60% in size; further: potency means the concentration at half of the fitted maximal effect
# [5] = qHTS assay to identify small molecule antagonists of the androgen receptor (AR) signaling pathway - cell viability counter screen (AID 743033; further: nearly all actives have a fitted effect of over 45% in size; further: potency means the concentration at half of the fitted maximal effect); settings: AR-bla HEK293 viability, CellTiter-Glo luminescence, 16 h; series mostly up to 58.5 µM
# [6] = qHTS assay to identify small molecule antagonists of the androgen receptor (AR) signaling pathway using the MDA cell line - cell viability counter screen (AID 743041; further: nearly all actives have a fitted effect of over 45% in size; further: potency means the concentration at half of the fitted maximal effect); settings: MDA-kb2 viability, CellTiter-Fluor, 16 h, cells co-treated with R1881 androgen agonist; series mostly up to 70.3 µM
# Method in brief: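 Using the breast carcinoma line MDA-kb2 AR-luc, test chemicals were co-incubated with R1881 for 16 h; CellTiter-Fluor reagent, added at 15.5 h, provided a fluorescence measure of live cells.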
# [7] = target: Androgen receptor (Homo sapiens) (UniProt P10275); test: qHTS assay to identify small molecule agonists of the androgen receptor (AR) signaling pathway (AID 743036; active means well fitted activation curve with a large enough effect in the signal ratio in the repeat runs, with a control signal flat, not every such curve was filed as active; the % refers to the signal ratio); settings: HEK293 AR-UAS-bla GripTite, beta-lactamase FRET ratio, 16 h; series mostly up to 62.4 µM
# Method in brief: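 AR-UAS-bla HEK293 cells, plated 4 h before dosing, were treated with compound for 16 h at 37C. beta-Lactamase reporter read after 2 h with LiveBLAzer B/G FRET substrate at room temperature.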
# [8] = target: Androgen receptor (Homo sapiens) (UniProt P10275); test: qHTS assay to identify small molecule agonists of the androgen receptor (AR) signaling pathway using the MDA cell line (AID 743040; further: nearly all actives have a fitted effect of over 20% in size; further: potency means the concentration at half of the fitted maximal effect); settings: MDA-kb2 AR-luc cells, MMTV luciferase, 16 h; series mostly up to 70.3 µM
# Method in brief: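 Stable MMTV-luciferase reporter in MDA-kb2 cells; note the promoter carries GR as well as AR response elements. 16 h compound treatment, 37C, 0% CO2; ONE-Glo luminescence endpoint.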
# [9] = target: Androgen receptor (Homo sapiens) (UniProt P10275); test: qHTS assay to identify small molecule antagonists of the androgen receptor (AR) signaling pathway using the MDA cell line (AID 743042; further: nearly all actives have a fitted effect of over 55% in size; further: potency means the concentration at half of the fitted maximal effect); settings: MDA-kb2 AR-luc, MMTV luciferase, R1881 antagonist, 16 h; series mostly up to 70.3 µM
# Method in brief: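 Antagonist mode: compounds plus R1881 agonist added to MDA-kb2 AR-luc cells, incubated 16 h at 37C. Luciferase reporter luminescence quantified, with multiplexed CellTiter-Fluor readout for cell viability.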
# [10] = target: Androgen receptor (Homo sapiens) (UniProt P10275); test: qHTS assay to identify small molecule antagonists of the androgen receptor (AR) signaling pathway (AID 743035; active means well fitted inhibition curve with a large enough effect in the signal ratio in the repeat runs, not every such curve was filed as active; the % refers to the signal ratio; further: potency means the concentration at half of the fitted maximal effect); settings: HEK293 AR-UAS-bla, R1881-stimulated, beta-lactamase FRET, 16 h; series mostly up to 58.5 µM
# Method in brief: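 R1881 agonist challenge of a HEK293 UAS-beta-lactamase AR reporter line in the presence of compound (16 h, 37C); signal taken as FRET fluorescence after 2 h with LiveBLAzer B/G substrate at room temperature.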
# Chain of Androgen receptor (Homo sapiens) (P10275 whole entry, looked up): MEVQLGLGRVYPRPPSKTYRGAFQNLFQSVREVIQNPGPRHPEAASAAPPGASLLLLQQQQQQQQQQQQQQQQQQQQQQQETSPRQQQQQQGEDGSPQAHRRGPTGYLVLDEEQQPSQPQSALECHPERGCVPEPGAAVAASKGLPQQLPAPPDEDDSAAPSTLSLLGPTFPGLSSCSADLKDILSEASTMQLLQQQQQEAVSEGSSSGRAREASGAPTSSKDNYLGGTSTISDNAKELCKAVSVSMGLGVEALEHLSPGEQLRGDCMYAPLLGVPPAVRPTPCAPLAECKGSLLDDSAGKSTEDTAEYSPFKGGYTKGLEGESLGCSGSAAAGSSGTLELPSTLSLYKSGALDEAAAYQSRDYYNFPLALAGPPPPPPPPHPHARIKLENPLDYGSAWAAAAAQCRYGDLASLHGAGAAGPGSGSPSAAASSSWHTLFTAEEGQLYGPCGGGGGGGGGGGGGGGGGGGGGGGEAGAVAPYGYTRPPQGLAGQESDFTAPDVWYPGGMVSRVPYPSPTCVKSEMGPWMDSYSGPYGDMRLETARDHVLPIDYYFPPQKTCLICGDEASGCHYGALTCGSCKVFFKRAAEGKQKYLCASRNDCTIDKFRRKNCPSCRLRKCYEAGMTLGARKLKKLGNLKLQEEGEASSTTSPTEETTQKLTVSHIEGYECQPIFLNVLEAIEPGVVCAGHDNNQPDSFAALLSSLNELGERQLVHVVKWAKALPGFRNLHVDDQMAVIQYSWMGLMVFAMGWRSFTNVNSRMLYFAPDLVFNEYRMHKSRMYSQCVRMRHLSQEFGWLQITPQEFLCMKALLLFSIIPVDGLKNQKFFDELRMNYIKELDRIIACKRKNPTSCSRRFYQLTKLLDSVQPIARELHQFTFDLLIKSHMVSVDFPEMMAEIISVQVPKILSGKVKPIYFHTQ
SMILES,Potency [1],Potency [2],Potency [3],Potency [4],Potency [5],Potency [6],outcome [7],Potency [8],Potency [9],Potency [10]
Cc1ccc(C(C)(C)C)cc1,inactive,inactive,inactive,inactive,inactive,inactive,–,–,–,–
CN(Cc1cnc2nc(N)nc(N)c2n1)c1ccc(C(=O)N[C@@H](CCC(=O)O)C(=O)O)cc1,inactive,9.4 nM (active) and 1.7 nM (active),11.9 nM (active) and 1.7 nM (active),13.3 nM (active) and 1.7 nM (active),–,inactive,inactive,inactive,inactive,–
Clc1ccc(Sc2cc(Cl)c(Cl)cc2Cl)cc1,inactive,inactive,inactive,inactive,inactive,inactive,–,–,–,–
CC(C)=CCO,inactive,inactive,inactive,inactive,–,inactive,–,–,–,–
CCc1cccc2c3c([nH]c12)C(CC)(CC(=O)O)OCC3 (stereo not given),inactive,inactive,inactive,inactive,–,inactive,inactive,inactive,inactive,inactive
c1ccc2ncccc2c1,inactive,inactive,inactive,inactive,–,inactive,–,–,–,–
c1ccc2c(c1)ccc1ncccc12,inactive,inactive,inactive,inactive,–,inactive,inactive,inactive,–,inactive
O=C(O)c1cc(=O)[nH]c(=O)[nH]1,inactive,inactive,inactive,inactive,–,inactive,–,–,–,–
CC/C=C\C/C=C\C/C=C\CCCCCCCC(=O)O,inactive,inactive,inactive and 48.6 µM (active),inactive and 60.6 µM (active),–,inactive,–,–,–,–
CCC(Cc1c(I)cc(I)c(N)c1I)C(=O)O (stereo not given),inactive,inactive,inactive,inactive,inactive,inactive,–,–,–,–
CCCCCCOCCOCCO,inactive,inactive,inactive,inactive,–,inactive,–,–,–,–
CC[C@]12CCCN3CCc4c(n(c5ccccc45)[C@@](O)(C(=O)OC)C1)[C@@H]32,inactive,inactive,inactive,inactive,–,inactive,inactive,inactive,inactive,inactive
C=C1C[C@H]2[C@@H]3C=C(C)C4=CC(=O)CC[C@]4(C)[C@H]3CC[C@]2(C)[C@@]1(OC(C)=O)C(C)=O,inactive,7.5 µM (active) and 14 µM (active),8.41 µM (active) and 14 µM (active),10.6 µM (active) and 17.6 µM (active),–,inactive,inactive,47.3 nM (active) and 27.9 nM (active),inactive,1.77 µM (active)
CCCCCCC(C)O (stereo not given),inactive,inactive,inactive,inactive,inactive,inactive,–,–,–,–
CC(C)[C@@H]1CC[C@@H](C)CC1=O,inactive,inactive,inactive,inactive,inactive,inactive,–,–,–,–
CC1=CC(C)(C)Nc2ccccc21,inactive,inactive and 66.8 µM (active),inactive,inactive,inactive,inactive,–,–,–,–
c1ccc2c(c1)ccc1cc3c(ccc4ccccc43)cc12,inactive,inactive,inactive,inactive,inactive,inactive,–,–,–,–
IC(I)I,inactive,inactive,inactive,inactive,inactive,inactive,–,–,–,–
C=C[Si](OCCOC)(OCCOC)OCCOC,inactive,43.3 µM (active),inactive and 30.6 µM (active),inactive and 30.6 µM (active),inactive,inactive,–,–,–,–
COC(=O)CC(=O)OC,inactive,inactive,inactive,inactive,–,inactive,–,–,–,–
C=CCOC(=O)C(=C)C,inactive,inactive,inactive,inactive,inactive,inactive,–,–,–,–
O=C(O)c1ccc(O)cc1,inactive,inactive,inactive,inactive,–,inactive,–,–,–,–
CN1CCOCC1,inactive,inactive,inactive,inactive,inactive,inactive,–,–,–,–
CC(=O)[C@H]1CC[C@H]2[C@@H]3CC=C4C[C@@H](O)CC[C@]4(C)[C@H]3CC[C@]12C,inactive,inactive,0.485 µM (active),inactive,inactive,inactive,–,–,–,–
CCCCCCCC/C=C\CCCCCCCC(=O)O,inactive,inactive,inactive,inactive,inactive,inactive,–,–,–,–
CC(=O)Nc1ccc2c(c1)Cc1cc(NC(C)=O)ccc1-2,inactive,inactive,inactive,inactive,inactive,inactive,–,–,–,–
CC(=O)O[C@]1(C(C)=O)CC[C@H]2[C@@H]3C=C(C)C4=CC(=O)CC[C@]4(C)[C@H]3CC[C@@]21C,inactive,11.4 µM (active) and 13.7 µM (active),12.7 µM (active) and 17.2 µM (active),15.4 µM (active),inactive,inactive,–,–,–,–

SMILES,Potency [1],Potency [2],Potency [3],Potency [4],Potency [5],Potency [6],outcome [7],Potency [8],Potency [9],Potency [10]
C1COCCN1,inactive,inactive,inactive,inactive,inactive,inactive,–,–,–,–
Cc1ccc(C(C)(C)C)c(O)c1,inactive,54.5 µM (active),inactive and 48.6 µM (active),inactive and 43.3 µM (active),–,inactive,–,–,–,–
COC(=O)c1ccc(C)cc1,inactive,inactive,inactive,inactive,inactive,inactive,–,–,–,–
Nc1cc(Cl)c(N)c(Cl)c1,inactive,–,–,–,inactive,inactive,–,–,–,–
CCCCCC=O,inactive,inactive,inactive,inactive,–,inactive,–,–,–,–
C1CN(SSN2CCOCC2)CCO1,inactive,27.3 µM (active),42.8 µM (active) and 27.3 µM (active),19.3 µM (active),–,inactive,–,–,–,–
CCCOCCO,inactive,inactive,inactive,inactive,–,inactive,–,–,–,–
O=C(O)CCCCCCCCCCCC(=O)O,inactive,inactive,inactive,inactive,–,inactive,–,–,–,–
CC(C)[N+](C)(CCOC(=O)C1c2ccccc2Oc2ccccc21)C(C)C,inactive,inactive,inactive,inactive,–,inactive,–,–,–,–
Cc1ccc(N)c([N+](=O)[O-])c1,inactive,inactive,inactive,inactive,–,inactive,–,–,–,–
CC(=O)Oc1ccc(C(c2ccc(OC(C)=O)cc2)c2ccccn2)cc1,inactive,23.7 µM (active) and inactive,–,–,inactive,–,inactive,inactive,0.765 µM (active),inactive
C=CCNCC=C,inactive,inactive,inactive,inactive,–,inactive,–,–,–,–
COC(=O)C(C)Oc1ccc(Oc2ncc(C(F)(F)F)cc2Cl)cc1 (stereo not given),inactive,–,54.5 µM (active),–,inactive,inactive,–,–,–,–
OCCNCCO,inactive,inactive,inactive,inactive,–,inactive,–,–,–,–
CCOC(=O)C(C)Oc1ccc(Oc2cnc3cc(Cl)ccc3n2)cc1 (stereo not given),inactive,40.5 µM (active),inactive and 40.5 µM (active),inactive and 45.5 µM (active),–,inactive,–,–,–,–
Cc1ccc(S(=O)(=O)O)cc1C,inactive,inactive,inactive,inactive,–,inactive,–,–,–,–
C[C@]12CC[C@@H]3c4ccc(O)cc4CC[C@H]3[C@@H]1CC[C@@H]2O,24.5 µM (active),29.8 µM (active) and 61.1 µM (active),23.7 µM (active) and 54.4 µM (active) and 54.5 µM (active),26.6 µM (active) and 54.5 µM (active),–,inactive,–,–,–,–
Nc1ccc2c(c1)C(=O)c1ccccc1C2=O,inactive,–,60 µM (active) and inactive,9.51 µM (active) and 12.2 µM (active),48.1 µM (active) and inactive,inactive,–,–,–,–
COc1ccc(-c2coc3cc(O)cc(O)c3c2=O)cc1,–,54.5 µM (active),27.3 µM (active),27.3 µM (active),–,inactive,–,–,–,–
C=CN1CCCC1=O,inactive,inactive,inactive,inactive,–,inactive,–,–,–,–
CCCCCC1C(=O)CCC1CC(=O)OC (stereo not given),inactive,inactive,inactive,inactive,–,inactive,–,–,–,–
FC(F)(F)C(Cl)Br (stereo not given),inactive,inactive,inactive,inactive,–,inactive,–,–,–,–
NCCN,inactive,–,–,–,–,inactive,–,–,–,–
COc1ccc(C(=O)c2ccccc2O)c(O)c1,inactive,inactive,inactive,inactive,–,inactive,–,–,–,–
OC[C@H]1O[C@@H]2O[C@H]3[C@H](O)[C@@H](O)[C@@H](O[C@H]4[C@H](O)[C@@H](O)[C@@H](O[C@H]5[C@H](O)[C@@H](O)[C@@H](O[C@H]6[C@H](O)[C@@H](O)[C@@H](O[C@H]7[C@H](O)[C@@H](O)[C@@H](O[C@H]1[C@H](O)[C@H]2O)O[C@@H]7CO)O[C@@H]6CO)O[C@@H]5CO)O[C@@H]4CO)O[C@@H]3CO,inactive,inactive,inactive,inactive,–,inactive,–,–,–,–
CC(=O)OC(C)C,inactive,inactive,inactive,inactive,–,inactive,–,–,–,–
CN(C)CCCN1c2ccccc2Sc2ccc(Cl)cc21,–,9.44 µM (active) and 13.7 µM (active),9.44 µM (active) and 27.3 µM (active),11.9 µM (active) and 19.3 µM (active),24.5 µM (active),68.6 µM (active),–,–,–,–
